From ChEMBL document CHEMBL4513216, “Probing the Open Global Health Chemical Diversity Library for Multistage-Active Starting Points for Next-Generation Antimalarials” (ACS Infect Dis, 2020)
Screen size: about 69,000 compounds; about 8,600 (12%) showed an effect of 50% or more. The sample as a whole holds a higher share of strong results than the screen did.

test system: Plasmodium berghei; experiment: Screen against P. berghei liver stage (PbLuc), transformed with Luciferase, at 10uM; type: functional, HepG2; settings: tested at 10 uM

First: Cc1nc(NCc2ccc(F)cc2)cc(C2CCCN2)n1 (stereo unspecified)
Second: Cc1cc(NCCNS(=O)(=O)c2cccc(Cl)c2)nc(C)n1
The INHIBITION of the first is higher: 41.5% for the first, 24.7% for the second.

First: O=C(Cn1ccc2ccc(Br)cc21)NCc1ccc(C(=O)O)cc1
Second: O=C(Cn1cnc2ccccc2c1=O)Nc1cc(C2CC2)n[nH]1
The INHIBITION of the first is lower: -30.8% for the first, 89.4% for the second.

Going from `CC(C)c1nn(C)c(N(C)C)c1CNC1CCCOc2ccccc21` (stereo unspecified) to `COc1ccc(CNC2CCCc3nc(N(C)C)ncc32)c(OC)c1` (stereo unspecified), the INHIBITION falls from 35.4% to 16.7%.

First: COCc1nc(N(C)C)ncc1C(=O)Nc1ccc(Cl)cc1
Second: CC(NCC1(N(C)C)CCOCC1)c1ccc(Cl)cc1 (stereo unspecified)
The INHIBITION of the first is lower: -18.8% for the first, -2.025% for the second.

Compared with `O=C(COC1CCCC1)NCc1ccc(O)c(F)c1`, `O=C(NCCNC(=O)C1Cc2cc(F)ccc2O1)C1CCCCC1` (stereo unspecified) is higher in INHIBITION: -16.4% for the first, -0.529% for the second.

Compared with `CN1CC(=O)N(c2cccc(F)c2)CC12CCN(Cc1ccsc1)C2` (stereo unspecified), `CN1CC2(CCN(C(=O)c3cccnc3)CC2)c2cccc(F)c21` is higher in INHIBITION: 23.6% for the first, 31.5% for the second.

First: Cc1ccc(Cl)cc1-n1nnnc1C1(N2CCCC2)CCCCC1
Second: Cc1ccc(Cl)cc1-n1nnnc1C1(N2CCCC2)CCCC1
The INHIBITION of the first is higher: 63.9% for the first, 33% for the second.

Compared with `Clc1ccc2nncc(N3CCCCC3)c2c1`, `O=C(C1CC(=O)N(c2n[nH]c3cc(Br)ccc23)C1)N1CCCC1` (stereo unspecified) is lower in INHIBITION: -0.991% for the first, -19.4% for the second.

First: CN1CCN(c2cc(CNC(=O)c3ccc(Cl)o3)ccn2)CC1
Second: COc1ccc(CCN2CCN(C(=O)c3scnc3C)CC2)cc1
The INHIBITION of the first is higher: 38.45% for the first, 25.3% for the second.

Going from `Cc1csc(NC(=O)CN2CCCC(Cn3nc(C)nc3C)C2)n1` (stereo unspecified) to `Cc1cc(C)n(CC2CCCN2C(=O)c2ccc(N(C)C)nn2)n1` (stereo unspecified), the INHIBITION rises from 0.4% to 38.8%.

First: COc1c(C)cnc(CSc2nnc(N3CCCC3)s2)c1C
Second: O=C(CSc1nnc(N2CCCC2)s1)NC(=O)Nc1ccccc1
The INHIBITION of the first is higher: 32.9% for the first, -22.405% for the second.

First: COc1cccc2c1OCC(NC(=O)NCc1cccs1)C2 (stereo unspecified)
Second: COc1cccc2c1OCC(NC(=O)NCCc1ccccn1)C2 (stereo unspecified)
The INHIBITION of the first is lower: 20.5% for the first, 59.1% for the second.

Compared with `COc1cccc2c1OCC(Cc1cc(C(=O)N3CCCC3)ccn1)C2` (stereo unspecified), `COc1cccc2c1OCC(Cc1cc(C(N)=O)ccn1)C2` (stereo unspecified) is lower in INHIBITION: 57.2% for the first, 38% for the second.

Compared with `COc1cccc2c1OCC(C(=O)NCCc1nc3c(s1)CCC3)C2` (stereo unspecified), `COc1cccc2c1OCC(C(=O)NCCc1nnc(C)s1)C2` (stereo unspecified) is higher in INHIBITION: 40.6% for the first, 65.6% for the second.

Going from `COc1cccc2c1OCC(NC(=O)NCCC(N)=O)C2` (stereo unspecified) to `COc1cccc2c1OCC(C(=O)NCCc1nnc(N)s1)C2` (stereo unspecified), the INHIBITION rises from 15.1% to 43.4%.

First: CNC(=O)c1ccnc(CC2COc3c(cccc3OC)C2)c1 (stereo unspecified)
Second: COc1ccccc1NC(=O)CSC1CCc2ccccc2NC1=O (stereo unspecified)
The INHIBITION of the first is lower: -9.54% for the first, 10.8% for the second.

First: COc1ccc(-c2ccc(C(=O)N3CCOCC3CC(N)=O)o2)cc1 (stereo unspecified)
Second: O=C(NC1CCN(CC2CC2)C1)c1ccc(C(=O)c2cc[nH]c2)cc1 (stereo unspecified)
The INHIBITION of the first is lower: -71.5% for the first, 10.6% for the second.

Compared with `CC(C)(CN1CCC2(CCCNC2)C1)N1CCOCC1` (stereo unspecified), `CC(C)N1CCC2(CCNCC2)C1=O` is higher in INHIBITION: -41.8% for the first, -25.8% for the second.

Going from `O=C(CCc1cncc(F)c1)NS(=O)(=O)c1ccc(F)cc1F` to `CC(C)=CCN1CCc2onc(-c3ccc(F)c(F)c3)c2C1`, the INHIBITION falls from 30.3% to 5.78%.

Going from `O=c1ccc2c(n1Cc1ccncc1)CCN(Cc1ccoc1)CC2` to `O=S1(=O)NC2(CCCN(Cc3ccc(Cl)cc3)C2)COc2ccccc21` (stereo unspecified), the INHIBITION rises from -37.9% to 27.5%.

Going from `CC(C)N1C[C@@H]2CN(C(=O)NCc3ccccc3)CCC[C@]2(C(=O)O)C1` to `O=C(O)[C@@H]1CN(C(=O)Cc2ccccc2Cl)C[C@H]1C1CC1`, the INHIBITION rises from 34.6% to 79.2%.

Going from `CNC(=O)[C@@H]1C[C@H]2CN(Cc3nccs3)C[C@H]2N1C` to `CCOCC(=O)N1Cc2nccn2CC(CN(C)C)C1` (stereo unspecified), the INHIBITION falls from 46.6% to -7.7%.

First: Nc1nc(N)c2c(n1)OC1(CCN(C(=O)CC3CCCCN3)CC1)C2 (stereo unspecified)
Second: CC(O)c1cn(C2CCN(C(=O)C3(C)CCCCC3)CC2)nn1 (stereo unspecified)
The INHIBITION of the first is higher: 26.95% for the first, 10.3% for the second.

Compared with `CCC(C)CN1CCC(n2cc(C3CCCC3)nn2)CC1` (stereo unspecified), `CCC(C)CN1CCC(n2cc(C3CCCCC3)nn2)CC1` (stereo unspecified) is higher in INHIBITION: 16.9% for the first, 77.6% for the second.

Compared with `CCC(CC)CN1CCC(n2cc(C3CCCC3)nn2)CC1`, `CCCC(C)CN1CCC(n2cc(C3CCCC3)nn2)CC1` (stereo unspecified) is higher in INHIBITION: 60.4% for the first, 61.1% for the second.

Going from `CSC(C)CCN1CCC(n2cc(C3CCCCC3)nn2)CC1` (stereo unspecified) to `C=C(C)CN1CCC(n2cc(C3CCCC3)nn2)CC1`, the INHIBITION falls from 67.7% to 46.4%.

Compared with `OCc1ccc(CN2CCC(n3cc(C4CCCCC4)nn3)CC2)o1`, `CC(C)Nc1cc(N2CCC(n3cc(C4CCCC4)nn3)CC2)ncn1` is lower in INHIBITION: 48.8% for the first, 16.1% for the second.

Compared with `CCCC(C)CN1CCC(n2cc(CCCO)nn2)CC1` (stereo unspecified), `CC(C)Cc1cn(C2CCN(C(C)CC3CC3)CC2)nn1` (stereo unspecified) is lower in INHIBITION: 13.7% for the first, -129% for the second.

First: O=C(c1cn(-c2ccccc2)nn1)N1CCCC(n2cccn2)C1 (stereo unspecified)
Second: CN(CC(=O)N1CCC(COc2ccccc2)CC1)c1cnccn1
The INHIBITION of the first is lower: -67.3% for the first, -16.295% for the second.

Going from `CO[C@@H]1CCN(S(=O)(=O)c2cn(C)cn2)[C@H]1Cc1cnn(C)c1` to `Cc1nc(CN2CC[C@H](OCC3CC3)[C@@H]2Cc2cccnc2)cs1`, the INHIBITION falls from 49.1% to -3.33%.

First: CCCc1n[nH]c(C2CN(CCNS(C)(=O)=O)CCO2)n1 (stereo unspecified)
Second: CN(C)C1CCN(Cc2cnc(S(C)(=O)=O)n2CC2CCCCC2)C1 (stereo unspecified)
The INHIBITION of the first is lower: -69% for the first, 81.6% for the second.

First: O=C(c1cscn1)N1C[C@H](OCc2cccnc2)[C@H]2COC[C@H]21
Second: CCn1ncc2c1C(COCC1CC1)CN(C(=O)c1ccncn1)C2 (stereo unspecified)
The INHIBITION of the first is lower: 3.58% for the first, 26.4% for the second.

First: CNC(=O)c1cc(NC(=O)NC2CC2)ccc1F
Second: C=C(C)CN1CCC(NC(=O)Nc2ccc(F)c(C(=O)NC)c2)CC1
The INHIBITION of the first is lower: -0.514% for the first, 52.6% for the second.

Going from `C=C(C)CN1CCC(NC(=O)Nc2ccc(F)c(C(N)=O)c2)CC1` to `O=C(CSc1nnc(N2CCOCC2)s1)NC(=O)Nc1ccccc1`, the INHIBITION falls from 42.3% to -1%.

Going from `Cc1cc(C)n(CC(=O)N2CCC(c3cc4cccnc4[nH]3)CC2)n1` to `CC(=O)N1CCCC1c1nccnc1Nc1cccc(C)n1` (stereo unspecified), the INHIBITION rises from 1.62% to 39.2%.

First: CCN1CCCC(O)(CN(C)Cc2c(C)nn(C)c2C)C1 (stereo unspecified)
Second: COC[C@@H]1CCCN1C(=O)CCc1c(C)nn(C)c1C
The INHIBITION of the first is higher: 42.4% for the first, 8.7% for the second.

Compared with `Cc1noc(OCc2ccc(C#N)cc2)n1`, `Cc1noc(OCCOc2ccc(C#N)cc2)n1` is lower in INHIBITION: 64.5% for the first, 18.6% for the second.

Going from `CC(C)c1noc(OCc2cccc(C#N)c2)n1` to `CC(C)c1cc(NC(=O)Cn2cnc3ccccc3c2=O)[nH]n1`, the INHIBITION falls from 46.1% to -27.4%.

Compared with `O=C(NCCC(=O)N1CCCCCCC1)c1ccoc1`, `O=C(NC1CCN(CC2CC2)C1)c1ccc(N2CCC(O)CC2)cc1` (stereo unspecified) is higher in INHIBITION: -18% for the first, 77.7% for the second.

First: CC(NCCNS(=O)(=O)c1cccc(Cl)c1)C1CCOCC1 (stereo unspecified)
Second: O=C(NCCNS(=O)(=O)c1cccc(Cl)c1)C1CCCO1 (stereo unspecified)
The INHIBITION of the first is higher: 67.1% for the first, 38.9% for the second.

First: CN(C)C(=O)N1C[C@H]2CC[C@@H](C1)N(Cc1nnc(-c3ccccc3)o1)C2
Second: c1ccc(-c2noc3c2CN(CC2CC2)CC3)cc1
The INHIBITION of the first is lower: -3.73% for the first, 2.3% for the second.

Compared with `OC(CNCc1ccccc1C(F)(F)F)c1ccccc1` (stereo unspecified), `O=C(CSc1nnc(N2CCNCC2)s1)Nc1ccccc1` is higher in INHIBITION: 1.98% for the first, 59.2% for the second.

Compared with `CC(=O)N(C)Cc1cncc(C2CCCN2C2CCOCC2)n1` (stereo unspecified), `CS(=O)(=O)c1ncc(CN2CCCC(C(N)=O)C2)n1CC1CCCCC1` (stereo unspecified) is lower in INHIBITION: 15.925% for the first, 0.734% for the second.

Going from `Cc1cnc(NC(=O)CSC2CCc3ccccc3NC2=O)s1` (stereo unspecified) to `O=C(CSC1CCc2ccccc2NC1=O)NC1CC1` (stereo unspecified), the INHIBITION falls from 54.6% to -41.4%.

Going from `O=c1c2ccccc2ncn1Cc1cc(C2CC2)[nH]n1` to `CC(C)CC1SCC(=O)Nc2c1cnn2-c1ccccc1F` (stereo unspecified), the INHIBITION falls from 18.5% to 13%.

First: CN1CCc2onc(CNc3ncccn3)c2C1
Second: CC(O)CN1CCc2onc(-c3ccccc3F)c2C1 (stereo unspecified)
The INHIBITION of the first is higher: 19.5% for the first, -10.9% for the second.

Going from `CN(C)C1(CNC(=O)c2c(O)cc(Cl)cc2Cl)CCOCC1` to `CN(C)C1(CNC(=O)Cc2ccc(F)cc2)CCOCC1`, the INHIBITION falls from 54.8% to -21.8%.

Compared with `O=C(c1ccc[nH]1)N1CCc2cc(S(=O)(=O)N3CCOCC3)ccc2C1`, `Fc1ccccc1-c1noc2c1CN(CCN1CCOCC1)CC2` is lower in INHIBITION: 42.8% for the first, 34.5% for the second.

First: O=C(Nc1ccnc2ccnn12)c1ccc(N2CCC(O)CC2)cc1
Second: Cc1nnc2n1CCN(C(C(N)=O)c1ccc(F)cc1)C2 (stereo unspecified)
The INHIBITION of the first is higher: 38.1% for the first, 25.8% for the second.

Compared with `CCN(CC)c1nc2sc(C(=O)N3CCNC(=O)C3)cc2s1`, `Cc1cc(=O)n2nc(Oc3cccc(C(N)=O)c3)sc2n1` is higher in INHIBITION: -81.7% for the first, 3.84% for the second.

Compared with `CCOc1ccccc1CC(=O)N1C[C@@H](C(=O)O)[C@H](C2CC2)C1`, `O=C(O)[C@@H]1CN(C(=O)CCCc2ccc(F)cc2)C[C@H]1C1CC1` is lower in INHIBITION: 2.66% for the first, -14.2% for the second.

Compared with `Cc1cc2c(cc1C)OC(C(=O)NCCNC(=O)C1CCCC1)C2` (stereo unspecified), `Cc1ccc(NCCNC(=O)C2Cc3cc(C)c(C)cc3O2)nn1` (stereo unspecified) is higher in INHIBITION: -35.1% for the first, 55% for the second.

Compared with `CS(=O)(=O)c1ncc(CN2CCN3CCCC3C2)n1CC1CCCCC1` (stereo unspecified), `N#Cc1ccc(CN2CCC(CN3CCOCC3)C2)cc1` (stereo unspecified) is lower in INHIBITION: 12.3% for the first, -11.9% for the second.

Compared with `NC(=O)C(c1ccc(F)cc1)N1CCN(CCO)CC1` (stereo unspecified), `CCc1nnc2n1CCN(C(C(N)=O)c1ccc(F)cc1)C2` (stereo unspecified) is lower in INHIBITION: 56.9% for the first, 1.45% for the second.

First: COc1cccc(OC)c1OCCn1c(C)c(C)oc1=O
Second: Fc1ccccc1-c1noc2c1CN(CC1CC1)CC2
The INHIBITION of the first is lower: 22.5% for the first, 55.4% for the second.

`Fc1ccc(-c2noc3c2CN(CC2CC2)CC3)cc1F` showed an INHIBITION of 52.7%.
